Screening data (PubChem BioAssay)
Compounds with a hit are over-represented: about 4.5% of the library has one in this group of screens.
TPT1 inh = Candida albicans TPT1 enzyme inhibitors, primary screen, biochemical, fluorescence polarization. inhibition, % at 5 µM. recombinant caTPT1, FP RNA substrate dephosphorylation. tRNA 2'-phosphotransferase TPT1 (Candida albicans SC5314). AID 1962, 2009. hit rate 0.81% among 300,000;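 active = inhibition above the mean of all tested compounds plus 3 SD, set per screening campaign, cut at about 24% in these data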;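 also: plate controls were DMSO alone for no effect and ferristatin control at 100 nM for full effect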
dFosB act-1 = activators of delta FosB homodimer, primary screen, biochemical, fluorescence polarization, TAMRA-CDK5 oligo, single point; Protein FosB (Mus musculus), P13346; purified delta FosB; percent of positive-control signal above neutral wells; activation, % at 25 µM; hit rate 0.99% among 340,000;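 active = mean activation above about 17%, with every replicate also reaching it, limit read from the data, passing the limit was not always enough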
ZTA counter = counter-screen for EBNA-1 inhibitors: inhibitors of Epstein-Barr virus ZTA; inhibition, % at 11 µM; AID 2234; ZTA-DNA binding, fluorescence polarization; hit rate 0.15% among 320,000; in the data active = inhibition above about 33%
Target sequence (P03206 whole entry, looked up): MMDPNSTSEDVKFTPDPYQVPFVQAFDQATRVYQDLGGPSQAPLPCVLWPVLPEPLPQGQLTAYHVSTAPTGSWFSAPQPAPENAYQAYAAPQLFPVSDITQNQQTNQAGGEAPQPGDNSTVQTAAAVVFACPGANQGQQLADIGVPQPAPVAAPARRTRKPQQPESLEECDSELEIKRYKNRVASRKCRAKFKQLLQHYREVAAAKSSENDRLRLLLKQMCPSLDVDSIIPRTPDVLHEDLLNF
Rpn11 block = Rpn11 (PSMD14) deubiquitinase inhibitors, primary screen, biochemical, fluorescence polarization, uHTS. 26S proteasome non-ATPase regulatory subunit 14 (Homo sapiens), O00487. human 26S proteasome, Ub4-pepOG fluorescence polarization; 20S core pre-blocked with epoxomicin. inhibition, % at 20 µM. hit rate 0.59% among 360,000;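 active = inhibition at 20 µM, scaled to each plate's controls, above about 33%, limit read from the data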
Target sequence (O00487 whole entry, looked up): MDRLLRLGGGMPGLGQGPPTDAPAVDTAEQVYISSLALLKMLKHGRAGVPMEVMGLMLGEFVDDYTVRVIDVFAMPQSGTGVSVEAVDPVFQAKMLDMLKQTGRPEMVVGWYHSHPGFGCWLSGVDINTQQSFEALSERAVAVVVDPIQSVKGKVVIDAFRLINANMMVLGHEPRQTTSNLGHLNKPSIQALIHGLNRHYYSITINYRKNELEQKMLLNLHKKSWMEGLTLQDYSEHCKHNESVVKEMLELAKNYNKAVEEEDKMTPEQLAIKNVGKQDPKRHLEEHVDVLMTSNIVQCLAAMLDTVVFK
NR3A LBD binder = binders of NR3A ligand-binding domain, primary screen, biophysical, differential scanning fluorimetry, uHTS | Glutamate receptor ionotropic, NMDA 3A (GRIN3A) ligand-binding domain | NR3A LBD differential scanning fluorimetry, Tm shift; 0% = protein alone, 100% = glycine-bound protein | Tm shift relative to glycine control, % at 25 µM | hit rate 2.5% among 340,000;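 active = melting temperature shift of at least 10% of the positive control shift, at one fixed dose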
EBNA-1 inh = EBNA-1 DNA-binding inhibitors, primary screen, biochemical, fluorescence polarization. inhibition, % at 14.8 µM. hit rate 0.34% among 300,000. AID 1950, 2009; in the data active = inhibition above about 28%
dFosB act-2 = activators of mouse delta FosB DNA binding, confirmation, biochemical, fluorescence polarization, TAMRA-CDK5 oligo, cherry-picked samples; shares compounds with dFosB act-1; purified delta FosB; normalised: neutral wells 0, positive control 100; activation, % at 24.9 µM; 2,400 tested, under 10 active; AID 588690, 2011;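 active = highest replicate activation at or above 34% and every replicate reaching that threshold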;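 also: higher polarization means more probe DNA bound by delta FosB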
The depositor's hits bear a star.

What do the screens show for `CNc1nc(N/N=C/c2ccc([N+](=O)[O-])cc2)nc(Nc2ccccc2)n1`?
TPT1 inh: -1; dFosB act-1: 41*; ZTA counter: 3; Rpn11 block: -3; NR3A LBD binder: 30*; EBNA-1 inh: 9; dFosB act-2: -9

What do the screens show for `CCOC(=O)/C=C/C(=O)Nc1ccc(S(=O)(=O)Nc2nccs2)cc1`?
TPT1 inh: 3; dFosB act-1: -2; ZTA counter: 5; Rpn11 block: -3; NR3A LBD binder: -5; EBNA-1 inh: -13

How did CCOc1ccc(-c2ccc(/C=C3/C(=N)N4C(C)=CSC4=NC3=O)o2)c([N+](=O)[O-])c1 do in these assays?
TPT1 inh: 16; dFosB act-1: -13; ZTA counter: 4; Rpn11 block: 16; NR3A LBD binder: 3; EBNA-1 inh: -7

How did Cn1c(=O)oc2cc(S(=O)(=O)N3CCCC(C(=O)NCc4ccc5c(c4)OCO5)C3)ccc21 (stereo unspecified) do in these assays?
TPT1 inh: 1; dFosB act-1: 46*; ZTA counter: -4; Rpn11 block: 0; NR3A LBD binder: 1; EBNA-1 inh: 2; dFosB act-2: 2

How did O=C(/C=C/c1cccc(F)c1)OCC(=O)N1CCc2ccccc21 do in these assays?
dFosB act-1: 6; Rpn11 block: 6; NR3A LBD binder: 2

Results for COc1ccc(Nc2nc(Nc3ccc(OC)cc3)nc(SC3=NCCS3)n2)cc1 ?
TPT1 inh: 0; dFosB act-1: 37*; ZTA counter: 16; Rpn11 block: -11; NR3A LBD binder: 3; EBNA-1 inh: -1; dFosB act-2: 4

How did CN(c1ccccc1)S(=O)(=O)c1ccc(Cl)c(C(=O)Nc2ccc(-c3nc4ccccc4[nH]3)cc2)c1 do in these assays?
TPT1 inh: 2; dFosB act-1: 44*; ZTA counter: 12; Rpn11 block: -2; NR3A LBD binder: 19*; EBNA-1 inh: 1; dFosB act-2: 3

Results for O=C(O)CC1(CC(=O)Nc2cc3ccccc3cn2)CCCCC1 ?
TPT1 inh: 1; ZTA counter: -5; Rpn11 block: -6; NR3A LBD binder: 1; EBNA-1 inh: 1

How did COc1ccc(C(NC(=O)/C=C/c2ccco2)c2ccc(OC)c(OC)c2)cc1 (stereo unspecified) do in these assays?
TPT1 inh: 10; dFosB act-1: 6; ZTA counter: -10; Rpn11 block: 2; NR3A LBD binder: -13; EBNA-1 inh: 3

What do the screens show for `Nc1nonc1-n1nnc(C(=O)N/N=C/c2ccc3c(c2)OCO3)c1-c1ccccc1`?
TPT1 inh: -2; dFosB act-1: 18*; ZTA counter: -14; Rpn11 block: -4; NR3A LBD binder: 8; EBNA-1 inh: -2; dFosB act-2: 1

Results for O=C(Cn1cnc2ccccc2c1=O)Nc1nnc(SCc2ccc(Cl)cc2)s1 ?
TPT1 inh: 2; dFosB act-1: 25*; ZTA counter: 1; Rpn11 block: 4; NR3A LBD binder: -6; EBNA-1 inh: 11; dFosB act-2: -5

Results for Cc1ccc(NC(=O)C=NOCC(=O)Nc2cc(C)cc(C)c2)cc1 ?
dFosB act-1: 25*; Rpn11 block: -3; NR3A LBD binder: -4; dFosB act-2: 4

How did Cc1cc(C)cc(OCC(O)CN2CC(C)OC(C)C2)c1 (stereo unspecified) do in these assays?
TPT1 inh: 3; dFosB act-1: 3; ZTA counter: 3; Rpn11 block: -5; NR3A LBD binder: 1; EBNA-1 inh: 7

How did CCN1C[C@@H]2[C@@H]3C(=O)N(Cc4ccccc4)C(=O)[C@@H]3[C@](Cc3ccccc3)(C1=O)N2C(=O)c1ccc(C(F)(F)F)cc1 do in these assays?
dFosB act-1: -3; Rpn11 block: 6; NR3A LBD binder: -1

Results for Cc1ccc(C(=O)N/N=C\c2ccc(OC(=O)c3cccc(F)c3)cc2)cn1 ?
TPT1 inh: 1; dFosB act-1: 31*; ZTA counter: -2; Rpn11 block: 6; NR3A LBD binder: -8; EBNA-1 inh: -2; dFosB act-2: 0

Results for COC(=O)c1cn[nH]c1NC(=S)Nc1ccccc1C ?
TPT1 inh: -4; dFosB act-1: -6; ZTA counter: 1; Rpn11 block: 2; NR3A LBD binder: 2; EBNA-1 inh: 3

What do the screens show for `Cc1ccsc1/C=N/NC(=O)c1nnn(-c2nonc2N)c1CSc1ccccc1`?
TPT1 inh: 1; dFosB act-1: 18*; ZTA counter: 3; Rpn11 block: 3; NR3A LBD binder: 36*; EBNA-1 inh: 5; dFosB act-2: 2

How did O=C1/C(=C/c2ccc([N+](=O)[O-])cc2)Oc2cc(O)ccc21 do in these assays?
dFosB act-1: 0; Rpn11 block: 38; NR3A LBD binder: 4

How did COc1cccc(NC(=O)CSc2nnc(NC(=O)c3ccco3)s2)c1 do in these assays?
TPT1 inh: 3; dFosB act-1: 0; ZTA counter: -6; Rpn11 block: 3; NR3A LBD binder: 7; EBNA-1 inh: -2

What do the screens show for `C[C@@H]1CN(S(=O)C(C)(C)C)[C@@H](CCO)/C1=C\c1ccccc1` (stereo partly specified)?
dFosB act-1: 6; Rpn11 block: -3; NR3A LBD binder: -10

Results for COc1ccc(C(=O)/C=C/c2ccccc2)c(O)c1 ?
TPT1 inh: -2; dFosB act-1: -9; ZTA counter: -11; Rpn11 block: -1; NR3A LBD binder: -11; EBNA-1 inh: -8

How did O=S(=O)(Nc1ccc2c(c1)nc1n2CCN(Cc2ccccc2)C1)c1ccccc1 do in these assays?
TPT1 inh: 6; dFosB act-1: 24*; ZTA counter: -9; Rpn11 block: 14; NR3A LBD binder: -4; EBNA-1 inh: 4; dFosB act-2: -3

How did O=C(N/N=C/c1ccc2c(c1)OCO2)c1ccc(NC(=O)c2ccc(F)cc2)cc1 do in these assays?
TPT1 inh: 4; dFosB act-1: 103*; ZTA counter: 0; Rpn11 block: -4; NR3A LBD binder: 19*; EBNA-1 inh: -2; dFosB act-2: -1

How did COc1cccc(-n2nnc3c(=O)n(CC(=O)Nc4ccc(C)cc4)cnc32)c1 do in these assays?
TPT1 inh: 2; dFosB act-1: 27*; ZTA counter: 4; Rpn11 block: 3; NR3A LBD binder: 2; EBNA-1 inh: 13; dFosB act-2: -6
